Screening data from PubChem.
Most compounds without a hit are left out; they make up all but 12% or so of the library.
VP16 counter – inhibits Gal4-VP16 luciferase reporter, ROR gamma counter-screen; Drosophila S2 Gal4-VP16 UAS-luciferase, luminescence, 20 h; Potency, µM (highest dose often 53.6 µM), without a hit: at the highest dose activity, negative = inhibition, most hits filed as inhibitors; actives 3.5% (n = 310,000); AID 2546;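 also: Gal4-VP16 expression switched on by copper sulfate through the metallothionein promoter; nearly all actives have a fitted effect of over 50% in size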
ALDH1A1 inh – inhibitors of human aldehyde dehydrogenase 1A1. AID 1030. actives 7.3% (n = 220,000). P00352. Potency, µM (titrated, usually from 75.3 µM), inactives show at the top dose activity, negative = inhibition, hits mostly inhibitors. Purified ALDH1A1, NADH fluorescence, propionaldehyde substrate; active = well fitted inhibition curve with a large enough effect, not every such curve was filed as active; inconclusive = small, poorly fitted or top-dose-only effect, or another doubt; inactive = no such curve, though single readings can be large or run the other way;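 also: plate controls were no enzyme wells and a reference inhibitor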
Target sequence (P00352 whole entry, looked up): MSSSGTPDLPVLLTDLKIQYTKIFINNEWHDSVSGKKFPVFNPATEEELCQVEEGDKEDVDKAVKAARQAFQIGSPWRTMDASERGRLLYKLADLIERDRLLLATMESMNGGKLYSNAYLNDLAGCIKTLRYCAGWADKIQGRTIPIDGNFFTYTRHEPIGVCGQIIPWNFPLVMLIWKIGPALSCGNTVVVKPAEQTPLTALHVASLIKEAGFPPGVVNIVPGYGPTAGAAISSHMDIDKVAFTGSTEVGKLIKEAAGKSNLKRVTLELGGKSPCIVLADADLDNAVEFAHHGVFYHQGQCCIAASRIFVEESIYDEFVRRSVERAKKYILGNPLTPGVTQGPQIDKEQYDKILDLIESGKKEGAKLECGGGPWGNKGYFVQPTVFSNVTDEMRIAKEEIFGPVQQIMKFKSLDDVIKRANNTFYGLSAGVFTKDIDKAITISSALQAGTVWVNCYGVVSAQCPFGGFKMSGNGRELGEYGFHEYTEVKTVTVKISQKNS
PLK1 PBD inh – blocks phosphopeptide binding to human PLK1 polo-box domain | Potency, µM, without a hit: max response, negative = inhibition, hits mostly inhibitors | Plk1 PBD binding of FITC phosphopeptide, fluorescence polarization | P53350 | actives 2.8% (n = 360,000) | AID 720504; also: series mostly up to about 57 µM; nearly all actives have a fitted effect of over 65% in size
Sfp PPTase inh – Sfp phosphopantetheinyl transferase inhibition. Potency, µM, for inactives: largest response in the series, negative = inhibition, most hits filed as inhibitors. actives 3.5% (n = 310,000). Biochemical Sfp PPTase activity, qHTS;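 also: the enzyme is Sfp with the accession as filed and its product quenches rhodamine fluorescence; 0% = enzyme reaction without inhibitor and -100% = no enzyme wells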
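Fluorescence-quenching assay: 15 nM Sfp-PPTase preincubated 15 min at room temperature with compound, then 5 uM rhodamine-CoA and 12.5 uM BHQ-2-labelled YbbR peptide added. Fluorescence (ex 525/em 598 nm) read at start and after 30 min; difference gives rate.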
RORgamma inh – ROR gamma (mouse) transcription inhibition | actives 5.4% (n = 310,000) | Drosophila S2 Gal4-RORgamma UAS-luciferase reporter, 20 h | P51450 | Potency, µM (series often up to 53.6 µM), inactives show at the top dose activity change, negative = inhibition, usual class: inhibitors; also: nearly all actives have a fitted effect of over 60% in size
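Drosophila S2 cells stably expressing Gal4-DBD/mouse RORγ fusion under metallothionein promoter plus UAS-luciferase; compound 1 h, then 700 uM CuSO4 induction for 20 h at ambient temperature; inhibition read as reduced luminescence.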
Starred values were filed as active, the others as inactive; ? = inconclusive; . = not tested or not shown; [ ] = another dose, or the depositor's remark. Unless noted, calls follow the shape of the dose curve; as a rule, active = well fitted curve in the direction sought with a large enough effect; inconclusive = small, poorly fitted or top-dose-only effect, or another doubt; inactive = no such curve, though single readings can be large; an effect the other way counts as inactive or inconclusive. Unless noted, % is scaled to controls: 0 for no effect and ±100 for the full control effect; potency is read from the fitted curve at half-maximal effect.

SMILES | VP16 counter | ALDH1A1 inh | PLK1 PBD inh | Sfp PPTase inh | RORgamma inh
O=C(NC(=S)Nc1ccc(Br)cn1)c1cccs1 | 8.91µM* | -2.2% | -4.0% | ? | 2.24µM*
COCCn1c(=O)c(-c2ccc(OC)cc2)nc2cnc(Nc3ccccc3)nc21 | -2.1% | 5.0% | . | 20.3% | -4.0%
O=c1cc(CN2CCN(c3ccc(O)cc3)CC2)nc2scc(-c3ccccc3)n12 | 1.6% | 14.1µM* | -14.4% | 56.2µM* | 18.6%
CCOc1ccccc1-c1ccc(C(=O)O)s1 | -18.4%[96.6 µM] | ? | . | -7.3% | 12.9%[96.6 µM]
O=C(Cc1noc2ccccc12)NNC(=S)Nc1ccccc1 | -6.8% | ? | 0.0% | 18.7% | ?
COc1ccccc1Sc1nc(-c2ccccc2)ncc1OC | 0.6% | 4.5% | -2.9% | 8.9% | 7.9%
O=C(N/N=C/c1ccc([N+](=O)[O-])cc1)c1cccc2cc[nH]c12 | -3.2% | 6.1% | -5.8% | 21.0% | -12.0%
CC(=O)Nc1ccc(NC(=O)CSc2ccc([N+](=O)[O-])cn2)cc1 | 4.9% | . | -15.5% | -3.8% | 16.1%
CN(C)c1ccc(CN(C(=O)C2COc3ccccc3O2)C2CCS(=O)(=O)C2)cc1 (centres undefined) | 4.1% | 4.47µM* | -11.4% | ? | ?
COc1ccc2nc(Nc3nc(CSc4ccc(C)cc4)cc(=O)[nH]3)nc(C)c2c1 | -2.9% | ? | -3.2% | -23.6% | -8.6%
CN=C(N)/N=C(\N)Nc1cc2ccccc2c2ccccc12 | . | 7.0%[13.5 µM] | . | . | .
CC1(C)CC(=O)C(C=Nc2ccccc2C(=O)O)=C(O)C1 | -13.8% | ? | -8.9% | -11.4% | 18.8%
CCN(CC)CCn1c(=S)[nH]c2ccc(Br)cc2c1=O | 12.6µM* | -15.1% | ? | -1.2% | 11.2µM*
CCCCN(C)S(=O)(=O)c1ccc(C(=O)Nc2nnc(CSC)o2)cc1 | 1.12µM* | 6.2% | -10.6% | 15.2% | 0.794µM*
Cc1ccc(/C=C2/C(=O)C3(C)CCC2C3(C)C)cc1 (centres undefined) | -0.5% | . | . | -4.0% | 3.3%
CC(CCc1ccccc1)NC(=O)CN1CCN(c2ccccc2)CC1 (centres undefined) | 9.7% | 31.6µM* | 3.6% | 13.2% | 40.4%
CN(Cc1ccccc1)Cn1ccnc1 | . | -6.3%[13.5 µM] | . | . | .
O=c1[nH][nH]c2c1[C@H](c1ccc(F)cc1)O[C@H](C1CCCCC1)C2 | . | . | -29.5% | . | .
COC(=O)NNC(=S)Nc1cc(OC)ccc1OC | 7.5% | 25.1µM* | ? | ? | ?
CNc1ccc(Br)cc(C(=O)/C=C/c2cccc(Cl)c2Cl)c1=O | -2.3% | ? | ? | 22.4µM* | 0.4%
CC(C)=CCC[C@H](C)C[C@@H]1Cc2[nH]c(=S)[nH]c(=O)c2[C@@H](c2ccc(F)cc2)O1 | . | . | -3.1% | . | .
CC1=C(C#N)C(=O)N(C2CCS(=O)(=O)C2)C(=O)/C1=C\c1ccco1 (centres undefined) | ? | . | . | 44.7µM* | -1.0%
CCC(Cc1ccccc1)NC(=O)CCc1ccccc1 (centres undefined) | . | . | -16.7% | 7.4% | .
CCCCC(=O)NC(c1ccc(N(CC)CC)cc1)c1ccc2cccnc2c1O (centres undefined) | 2.82µM* | . | -7.9% | 17.1% | 2.24µM*
N#Cc1c(N)sc2c1CCCCCC2 | 1.4% | ? | -25.4% | 39.8µM* | 24.5%
SMILES | VP16 counter | ALDH1A1 inh | PLK1 PBD inh | Sfp PPTase inh | RORgamma inh
CC(C)[C@@H](CC(=O)N[C@@H]1CCCC[C@H]1C(=O)N[C@H](CC(=O)N[C@@H](CCC(=O)O)CC(=O)O)Cc1ccccc1)NC(=O)C[C@H](CO)NC(=O)[C@@H]1CCCC[C@H]1N | -5.3% | 2.8% | . | 10.1% | 13.2%
CN(N)c1nc2ccccc2nc1C(F)(F)F | 6.0% | 4.9% | 21.2µM* | 6.1% | -4.1%
CC(=O)NC(=Cc1ccccc1)C(=O)N1CCCC1C(=O)O (centres undefined) | . | . | 2.7% | . | .
C=CCNC(=O)c1ccc(-c2cccc([N+](=O)[O-])c2)o1 | -1.1% | -8.0% | -3.3% | 18.0% | 9.2%
COc1ccc(C(=O)N/N=C/c2ccc(N3CCOCC3)s2)cc1OC | . | . | -11.9% | . | .
Cc1ccc(C(=O)OCC(=O)Nc2ccc(N(C)C)cc2)cc1NC(=O)c1ccco1 | -13.0% | 11.9µM* | -6.7% | 10.9% | 0.0%
COC(=O)C1=C(C)N(Cc2ccco2)C(=O)C1 | 21.5% | ? | ? | ? | 10µM*
C=CCn1cc(/C=N/Nc2nc3ccccc3[nH]2)c2ccccc21 | 7.08µM* | -15.7% | -8.3% | 15.8µM* | 4.47µM*
CCc1cccc(NC(=S)N(CCCN2CCOCC2)C(C)c2cc3cccc(OC)c3o2)c1 (centres undefined) | ? | 3.4% | -0.3% | 11.3% | 11.2µM*
CCc1nc2ccc(C(=O)N3CCN(c4cccc(C)c4C)CC3)cc2nc1CC | -2.4% | . | 26.7µM* | -16.0% | 13.9%
CCCc1nc2nc(C)c(NS(=O)(=O)c3ccc(C)c(C)c3)c(=O)n2[nH]1 | . | . | -3.0% | . | .
S=C(Nc1ccc(Cl)cc1)c1nc2ccccc2s1 | 1.41µM* | 12.5% | -14.3% | 26.5% | 0.316µM*
Cc1nnc(NC(=O)c2oc3c(ccc4ccccc43)c2C)s1 | -5.0% | ? | -26.1% | 11.3% | 12.6µM*
O=S(=O)(CCc1ccccc1)c1nnnn1C1CCCCC1 | 3.9% | -13.1% | . | 13.0% | -2.3%
CN(C)S(=O)(=O)Nc1ccc(Cc2ccncc2)cc1 | . | . | 0.7% | . | .
Cc1ccc2c(Cl)c(C(=O)NCC3CCCO3)sc2c1 (centres undefined) | -0.6% | -9.0% | -9.9% | 1.2% | -20.7%
CC(C)COc1ccc(-c2nn(-c3ccccc3)cc2C(=O)Nc2nccs2)cc1 | 4.47µM* | ? | 1.3% | 14.9% | 2.51µM*
C=C(C)C(=O)Nc1cccc(C2=NOC3(C2)C[C@@H](C(N)=O)N(C(=O)c2ccc(Cl)cc2)C3)c1 (some centres undefined) | 7.8% | . | 23.8µM* | 4.8% | 16.4%
CCOC(=O)Cc1csc(NC(=O)/C=C/c2ccco2)n1 | -4.2% | . | -28.5% | 70.8µM* | 1.1%
OCC1O[C@H](OC2C(CO)O[C@@](O)(CO)C2O)C(O)C(O)C1O (some centres undefined) | 7.4% | 1.6% | . | 21.3% | 1.3%
Cc1ccn2c(Nc3ccccc3)c(-c3ccccn3)nc2c1 | -15.9% | -6.1% | 4.6% | -5.9% | 15.8µM*
CCCCOC(=O)c1ccc(-c2ccc(/C=N/NC(=S)NCC)o2)cc1 | 2.51µM* | ? | -0.3% | 6.2% | 0.355µM*
CCCn1c(SCC(=O)NCC)nc2sc3c(c2c1=O)CCC3 | -1.8% | . | -8.7% | 16.8% | -11.6%
COC(=O)c1sccc1NC(=O)Nc1ccc(C(C)=O)cc1 | -18.8% | . | 3.0% | 7.1% | ?
O=C(OCC(=O)N1CCc2ccccc2C1)c1ccc(N2CCOCC2)c([N+](=O)[O-])c1 | -12.5% | 20µM* | -11.2% | 0.7% | ?
COc1ccc(C)cc1-n1nnnc1SCc1cn2ccsc2n1 | 8.3% | 14.1µM* | -4.4% | 12.2% | 24.8%[10 µM]
